The target in assay [1] is Nuclear receptor subfamily 1 group I member 3 (Homo sapiens) (UniProt Q14994). Kind of assay: qHTS assay to identify small molecule antagonists of the constitutive androstane receptor (CAR) signaling pathway (AID 1224838). Further: nearly all actives have a fitted effect of over 40% in size. Further: potency means the concentration at half of the fitted maximal effect. The procedure, abridged: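 HepG2 cells stably carrying hCAR and a CYP2B6-2.2kb luciferase reporter, seeded 4 hrs before compound (15 concentrations). Stimulated with 50 nM CITCO for 24 hr at 37 C. ONE-Glo luminescence read after 30 min at room temperature.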
Sequence of Nuclear receptor subfamily 1 group I member 3 (Homo sapiens) (Q14994 whole entry, looked up): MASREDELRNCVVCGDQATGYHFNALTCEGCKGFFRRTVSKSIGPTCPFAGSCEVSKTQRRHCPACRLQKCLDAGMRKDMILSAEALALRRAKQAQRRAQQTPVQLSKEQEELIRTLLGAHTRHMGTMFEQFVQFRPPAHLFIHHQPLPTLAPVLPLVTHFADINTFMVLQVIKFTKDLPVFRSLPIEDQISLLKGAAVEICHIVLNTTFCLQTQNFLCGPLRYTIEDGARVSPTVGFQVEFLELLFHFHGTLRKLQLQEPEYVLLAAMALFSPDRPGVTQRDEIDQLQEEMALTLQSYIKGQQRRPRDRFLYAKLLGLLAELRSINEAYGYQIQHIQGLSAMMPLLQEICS

The target is the same in assay [2]. Briefly: qHTS assay to identify small molecule agonists of the constitutive androstane receptor (CAR) signaling pathway (AID 1224839). Further: nearly all actives have a fitted effect of over 15% in size. The method, boiled down: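 Luminescence read-out (ONE-Glo, 30 min, room temperature) from double-stable HepG2-CYP2B6-hCAR cells exposed 24 h to 15-point compound series in presence of 0.75 uM PK11195 final.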
The nature of assay [3]: qHTS assay to identify small molecule agonists of the estrogen related receptor signaling pathway with the pleiotropic PPARgamma coactivator (PGC) from Tox21 10K library (AID 1224842). Further: nearly all actives have a fitted effect of over 15% in size. The method, boiled down:
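Luminescence from One-Glo (30 min, room temperature) measured after PGC/ERR cells had 18 h at 37 C with pinned compound (23 nL in DMSO). Cells had been seeded at 2,000 per well and pre-incubated 6 h.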

Assay [4] addresses Thyrotropin receptor (Homo sapiens) (UniProt P16473). Kind of assay: qHTS assay to identify small molecule agonists of the thyroid stimulating hormone receptor (TSHR) signaling pathway (AID 1224843; calls by dose curve; further: nearly all actives have a fitted effect of over 45% in size). The procedure, abridged:
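HEK293 cells stably bearing the thyrotropin receptor were plated at 800 cells/well and challenged with compound (30 min, RT). Accumulated cAMP was quantified via cAMP-d2 competing for cryptate-tagged antibody.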

The nature of assay [5]: qHTS assay to identify small molecule agonists of the hypoxia (HIF-1) signaling pathway - cell viability counter screen (AID 1224844; calls by dose curve; further: nearly all actives have a fitted effect of over 50% in size; further: potency means the concentration at half of the fitted maximal effect). The procedure, abridged: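 HRE-bla ME-180 cells, 2,000/well in 0.5% dialyzed FBS medium, treated 17 h at 37C with compounds. Viability read in the same wells as the bla reporter, by CellTiter-Glo luminescence after 30 min at room temperature.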

Assay [6] can be described thus: qHTS assay to identify small molecule agonists of H2AX - cell viability counter screen (AID 1224847; calls by dose curve; further: nearly all actives have a fitted effect of over 30% in size; further: potency means the concentration at half of the fitted maximal effect). The method, boiled down: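 CHO-K1 wt, 1000 cells/well, o/n 37C; cpds 15 conc, 3 h 37C, 0.76% DMSO; CellTiter-Glo, 30 min RT, luminescence.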
The nature of assay [7]: qHTS assay to identify small molecule agonists of the estrogen related receptor (ERR) signaling pathway from Tox21 library (AID 1224849; calls by dose curve; further: nearly all actives have a fitted effect of over 15% in size). The following applies: ERR reporter cell line, ONE-Glo luciferase, 18 h; at 92.4 µM (top of the series). The procedure, abridged: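 ERR reporter cells (NTP line) pre-incubated 6 hours at 37 C, then exposed to compounds for 18 hours at 37 C. ONE-Glo luciferase luminescence was read after 30 minutes at room temperature.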

The nature of assay [8]: qHTS RealTime-Glo MT Cell Viability Assay in HEK293 cells - 32 hour (AID 1224868). Further: nearly all actives have a fitted effect of over 50% in size. Further: potency means the concentration at half of the fitted maximal effect. The method, boiled down:
(§1)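 Cells + reagent dispensed (600 cells/well, HEK293) → 5 h at 37 C/5% CO2 → 23 nL compound in DMSO pinned → 40 h at 37 C → luminescence read at 0, 8, 16, 24, 32, 40 h.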

The nature of assay [9]: A CellTox Green Cytotoxicity Assay to monitor cytotoxicity in HEK293 cells - 0 hour (AID 1224869). Further: nearly all actives have a fitted effect of over 50% in size. The procedure, abridged:
(§2)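 HEK293 cells, 600/well, were preincubated 5 hours and then exposed to compounds at 37 C for up to 40 hours. A cell-impermeant cyanine dye staining dead-cell DNA was read by fluorescence at 0, 8, 16, 24, 32 and 40 h time points.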

A short description of assay [10]: qHTS RealTime-Glo MT Cell Viability Assay in HepG2 cells - 40 hour (AID 1224870). Further: nearly all actives have a fitted effect of over 50% in size. Further: potency means the concentration at half of the fitted maximal effect. The method, boiled down: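 Real-time viability: cells seeded at 600 per well together with NanoLuc and cell-permeant prosubstrate, compounds added after 5 h incubation. Luminescence tracked at 0, 8, 16, 24, 32 and 40 h of exposure.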
Assay [11] can be described thus: A CellTox Green Cytotoxicity Assay to monitor cytotoxicity in HEK293 cells - 40 hour (AID 1224871). Further: nearly all actives have a fitted effect of over 45% in size. Further: potency means the concentration at half of the fitted maximal effect. The method, boiled down:
as §2

The nature of assay [12]: qHTS RealTime-Glo MT Cell Viability Assay in HEK293 cells - 16 hour (AID 1224872). Further: nearly all actives have a fitted effect of over 50% in size. Further: potency means the concentration at half of the fitted maximal effect. The method, boiled down: as §1
The nature of assay [13]: qHTS assay to identify small molecule antagonists of the constitutive androstane receptor (CAR) signaling pathway - cell viability counter screen (AID 1224837). Further: nearly all actives have a fitted effect of over 45% in size. Further: potency means the concentration at half of the fitted maximal effect. The procedure, abridged: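 HepG2 cells stably carrying hCAR and CYP2B6-2.2kb reporter, stimulated with 50 nM CITCO and compounds at 15 concentrations for 23 h at 37 C. Viability measured by CellTiter-Fluor fluorescence.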

Assay [14] can be described thus: qHTS assay to identify small molecule antagonists of the estrogen related receptor signaling pathway with the pleiotropic PPARgamma coactivator (PGC) from Tox21 10K library - cell viability counter screen (AID 1224840; active means well fitted cell-killing curve with a large enough effect in the repeat runs, not every such curve was filed as active; further: nearly all actives have a fitted effect of over 40% in size; further: potency means the concentration at half of the fitted maximal effect). The procedure, abridged: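 PGC/ERR cells (2,000/well) plated 6 h, then compound-treated for 17.5 h at 37 C. Viability measured by CellTiter-Fluor fluorescence after 30 min at 37 C, multiplexed with the pathway assay.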

Assay [15] in a line: qHTS assay to identify small molecule agonists of H2AX (AID 1224845; active means well fitted activation curve with a large enough effect in the signal ratio in the repeat runs, not every such curve was filed as active; the % refers to the signal ratio). The procedure, abridged: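 Phospho-H2AX Ser139 measured by HTRF (ex 320 nm; em 665 and 620 nm) after 24 hr antibody incubation. Compounds, 15 concentrations, 0.76% DMSO, were applied to CHO-K1 cells for 3hr at 37C before lysis.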
A short description of assay [16]: qHTS RealTime-Glo MT Cell Viability Assay in HepG2 cells - 24 hour (AID 1224867). Further: nearly all actives have a fitted effect of over 50% in size. Further: potency means the concentration at half of the fitted maximal effect. The method, boiled down: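 Real-time, nonlytic viability: 600 HepG2 cells/well mixed with NanoLuc enzyme plus prosubstrate; 5 h settle, compound (DMSO) added by pintool; luminescence monitored over 40 h at 37 C.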
Assay [17] can be described thus: qHTS assay to identify small molecule agonists of the hypoxia (HIF-1) signaling pathway (AID 1224846; active means well fitted activation curve with a large enough effect in the signal ratio in the repeat runs, not every such curve was filed as active; the % refers to the signal ratio). The procedure, abridged: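 HRE-bla ME-180 beta-lactamase reporter cells in medium with 0.5% dialyzed FBS, pre-incubated 5 h then exposed to compounds 17 h at 37C, 5% CO2; reporter induction read with CCF4-AM FRET substrate.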

The record followed here is PubChem BioAssay (Tox21).

Structures are written as SMILES. “And” between values parts separate entries of the source, which are not always exact repeats. Equal entries are not always repeated. Records with an inconclusive call do not appear. The source holds several records for some structures; these can differ, active in one and inactive in another. The source made the active and inactive calls. Unless noted, the call rests on the fitted dose curve; in most records, active means well fitted curve in the direction sought with a large enough effect in the repeat runs; inconclusive means weak or mixed curves; inactive means no such curve, though single readings can be large; an effect the other way counts as inactive or inconclusive.
On the % scale 0 is the no-effect control and ±100 the full control effect.

Sequence of Thyrotropin receptor (Homo sapiens) (P16473 whole entry, looked up): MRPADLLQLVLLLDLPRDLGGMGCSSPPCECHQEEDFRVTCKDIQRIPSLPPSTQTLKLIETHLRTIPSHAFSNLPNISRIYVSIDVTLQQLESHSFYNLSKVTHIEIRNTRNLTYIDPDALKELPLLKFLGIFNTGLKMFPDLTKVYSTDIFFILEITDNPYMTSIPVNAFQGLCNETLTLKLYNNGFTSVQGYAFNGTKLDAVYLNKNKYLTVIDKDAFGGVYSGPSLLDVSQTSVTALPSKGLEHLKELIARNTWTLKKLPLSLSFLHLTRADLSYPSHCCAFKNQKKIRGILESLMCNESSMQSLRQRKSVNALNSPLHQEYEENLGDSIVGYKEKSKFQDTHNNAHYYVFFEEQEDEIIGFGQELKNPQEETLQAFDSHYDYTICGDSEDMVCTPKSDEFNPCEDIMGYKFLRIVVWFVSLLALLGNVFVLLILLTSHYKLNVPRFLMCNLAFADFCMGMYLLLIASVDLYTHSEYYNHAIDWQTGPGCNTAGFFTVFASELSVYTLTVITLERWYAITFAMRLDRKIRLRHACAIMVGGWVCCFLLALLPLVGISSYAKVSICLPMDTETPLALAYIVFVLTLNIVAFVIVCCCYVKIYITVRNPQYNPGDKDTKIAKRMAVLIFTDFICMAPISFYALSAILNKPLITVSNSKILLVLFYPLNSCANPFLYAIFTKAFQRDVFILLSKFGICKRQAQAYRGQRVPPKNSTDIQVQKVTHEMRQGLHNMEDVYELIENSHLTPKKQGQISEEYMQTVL

Turning to `Nc1cc(Cl)c(-c2cc(Cl)c(N)cc2Cl)cc1Cl`, the Potency in assay [1] was 13.7 µM (active) and 27.3 µM (active); in assay [5] it was 38.9 µM (active); in assay [6] it was 101 µM (active) and 113 µM (active); in assay [8], 6.91 µM (active) and 1.74 µM (active); in [12], 24.5 µM (active). In addition, the Potency entry in assay [2], in assay [3], in [4], in assay [9], in [10] and in assay [11] was “inactive” each time. For the same compound, the activity change, positive = activation in assay [7] was -76.8% (inactive) and -62.3% (inactive).

With `c1ccc2n[nH]nc2c1`, the Potency entry in assay [13], in [1], in assay [2], in assay [14], in [4] and in assay [5] was “inactive” throughout. The Potency result in assay [15], in assay [6], in assay [16], in [8], in assay [9] and in assay [11] was “inactive” in each case. Besides, the Potency result in assay [12] is “inactive”.

Regarding `CC(=O)Nc1ccc(C(=O)CCl)cc1`, the Potency entry in [13], in assay [14], in assay [4], in [15], in assay [17] and in [6] was “inactive” in each case. For the same compound, in assay [16], the Potency result was “inactive”. Further, the Potency result in assay [5] is “inactive and 11 µM (active)”; in assay [8], “inactive and 24.5 µM (active)”; in assay [10] it was “inactive and 24.5 µM (active)”; in assay [11], “inactive and 15.5 µM (active)”; in assay [12], “inactive and 13.8 µM (active)”.

In the case of `CCC[C@H](N[C@@H](C)C(=O)N1[C@H](C(=O)O)C[C@@H]2CCCC[C@@H]21)C(=O)OCC`, the Potency result in assay [13], in assay [14], in [4], in assay [5], in assay [15] and in assay [17] was “inactive” each time. Moreover, the Potency entry in [6], in assay [16], in [8], in [9], in assay [10] and in assay [11] was “inactive” throughout.

Consider `O=C(O[C@@H]1Cc2c(O)cc(O)cc2O[C@@H]1c1cc(O)c(O)c(O)c1)c1cc(O)c(O)c(O)c1`, for which the Potency entry in [1], in [2], in assay [5], in [6] and in assay [11] was “inactive” in each case. The Potency in [8] was 7.48 µM (active); in assay [12] it was 11.9 µM (active).

In the case of `Nc1nc(=S)c2[nH]cnc2[nH]1`, the Potency is 11.9 µM (active) and 4.86 µM (active) in assay [13]; 5.96 µM (active) and 1.93 µM (active) and 2.37 µM (active) in [1]; 23.9 µM (active) and 19.5 µM (active) in assay [8]. The Potency result in assay [2], in assay [14], in assay [4], in assay [15], in assay [17] and in assay [6] was “inactive” each time. Further, the Potency result in [16], in assay [9], in [10] and in assay [11] was “inactive” in each case.

Consider `Clc1ccc2c(c1)C(N1CCNCC1)=Nc1ccccc1O2`, for which the Potency result in assay [14], in [4], in assay [5], in [15], in assay [6] and in assay [9] was “inactive” throughout. Besides, the Potency in [16] is 54.9 µM (active); in [8], 43.6 µM (active) and 26.8 µM (active); in [10], 54.9 µM (active); in [11] it was 26.8 µM (active).

Regarding `CCN(CC)CCOc1ccc(/C(=C(\Cl)c2ccccc2)c2ccccc2)cc1`, the Potency entry in assay [13], in assay [1], in assay [2] and in [9] was “inactive” throughout. Also, the Potency in [14] was 49.6 µM (active); in [5], 39.7 µM (active); in [6], 81.7 µM (active); in assay [16], 28.1 µM (active) and 23.9 µM (active); in assay [8], 14.1 µM (active) and 19 µM (active); in assay [10], 17.7 µM (active) and 23.9 µM (active). Besides, the Potency is 19.9 µM (active) and 23.9 µM (active) in assay [11]; 14.1 µM (active) and 21.3 µM (active) in assay [12].
